Experimental data taken from PubChem BioAssay AID651820 (National Center for Advancing Translational Sciences (NCATS), 2012).
Hit rate of the full screen: of about 340,000 compounds, about 12,000 (3.5%) were called active. Entries that show only a call come without a potency. Inconclusive results (about 18%) are left out. Only a selection was taken, and actives are over-represented in it overall. A number with no mark means an inactive call. Calls follow the shape of the dose curve; as a rule, active = well fitted inhibition curve with a large enough effect; inconclusive = small, poorly fitted or top-dose-only effect, or another doubt; inactive = no such curve, though single readings can be large or run the other way.

Experiment: qHTS Assay for Inhibitors of Hepatitis C Virus (HCV)
Conditions: Huh7.5.1 HCVcc-Cre infection, luciferase reporter, 44 h; series mostly up to 41.8 µM
Procedure, shortened: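 1,000 cells/well; 4 h culture; + compound; + HCVcc-Cre (~0.5 moi); 44 h; luciferase substrate, RT 15 min; read 15 sec.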
Potency is read from the fitted curve at half-maximal effect.

| Structure (SMILES) | Potency | activity change, negative = inhibition |
| --- | --- | --- |
| COc1ccc(CNS(=O)(=O)c2ccc(NC(=O)N3CCCCC3)cc2)cc1 | 8.91 µM (active) |  |
| Brc1cnc2ccccc2c1N1CCCCC1 | inactive |  |
| COc1cc(C(=O)Nn2c(CC(C)C)nc3ccccc3c2=O)cc(OC)c1OC | inactive |  |
| O=C(C[C@H]1C[C@H](C(=O)N2CCOCC2)[C@@]2(CCC3CCCC3)c3[nH]c4ccc(Cl)cc4c3CCN2C1=O)NCc1ccco1 | inactive |  |
| Cc1ccc(NC(=O)Cn2cnc3c(OCc4ccccc4)ncnc32)cc1C | inactive |  |
| O=C(CCCOc1ccccc1)NNC(=O)c1ccc(Cl)cc1 | inactive |  |
| CC(=O)N1CCCc2cc(S(=O)(=O)N3CCCC(C(=O)N4CCN(c5cccc(Cl)c5)CC4)C3)ccc21 (stereo unspecified) | 3.16 µM (active) |  |
| O=C(N/N=C/c1ccc([N+](=O)[O-])o1)c1cn(-c2ccccc2)nc1-c1ccc(F)cc1 | inactive |  |
| O=C(c1ccc(Cl)c(S(=O)(=O)N2CCCCCC2)c1)N1CCN(c2ccc(O)cc2)CC1 | inactive |  |
| CCCCn1c(N)c(N(CC)C(=O)c2ccc(N(C)S(=O)(=O)c3ccc(C)cc3)cc2)c(=O)[nH]c1=O | inactive |  |
| Cc1ccc(C)c(OCC(=O)NNC(=O)C2CCC2)c1 | inactive |  |
| CN(C(=O)COC(=O)CCCc1c[nH]c2ccccc12)c1c(N)n(Cc2ccccc2)c(=O)[nH]c1=O | inactive |  |
| N=c1c2c(-c3ccccc3)c(-c3ccccc3)oc2ncn1Cc1ccco1 | 6.31 µM (active) |  |
| Cc1ccc(Nc2c(O)nc[nH]c2=O)cc1C | inactive |  |
| Cc1cc(NC(=O)CSCC(=O)NC(C)c2ccccc2)no1 (stereo unspecified) | inactive |  |
| COc1ccc(OC)c(Nc2nc3ccccc3n3cnnc23)c1 | 10 µM (active) |  |
| O=C(COc1ccc(F)cc1Br)NCC1COc2ccccc2O1 (stereo unspecified) | inactive |  |
| O=c1ccn([C@@H]2O[C@H](CNS(=O)(=O)c3cc4ccccc4s3)[C@@H](O)[C@H]2O)c(=O)[nH]1 | inactive |  |
| COC(=O)[C@]1(C)N[C@H](CN(C)C(=O)c2ccc(C(C)(C)C)cc2)[C@@H]2C(=O)N(C)C(=O)[C@@H]21 |  | -14.2% [at 8.37 µM] |
| COc1cc(CN2CCC(C(N)=O)CC2)ccc1OCc1ccccc1 | inactive |  |
| CCOc1ccc(S(=O)(=O)NCCC(=O)NCC2CCCO2)cc1 (stereo unspecified) | inactive |  |

| Structure (SMILES) | Potency | activity change, negative = inhibition |
| --- | --- | --- |
| COc1cccc(NC(=O)CSc2nccn(-c3ccc4c(c3)OCCO4)c2=O)c1 | inactive |  |
| CC(Nc1nc(N2CCN(CCO)CC2)nc2ccccc12)c1ccccc1 (stereo unspecified) | inactive |  |
| COc1ccc(S(=O)(=O)NC(C)C)cc1C(=O)NC1CCCCC1 | inactive |  |
| Cc1cc2c(cc1C)NC1(C[C@H]3CCC(=O)N4CC[C@@H](C1)[C@@H]34)C(=NC(C)(C)CC(C)(C)C)N2 (stereo partly specified) | inactive |  |
| Cc1ccccc1NC(=O)NNC(=O)OC(C)(C)C | inactive |  |
| O=C(Nc1ccc(N2CCN(C(=O)c3ccccc3)CC2)c(Cl)c1)c1ncn[nH]1 | inactive |  |
| OC(COc1ccc(F)cc1Cl)CN1CCc2ccccc2C1 (stereo unspecified) | inactive |  |
| COc1ccc([C@H]2CC(=O)C=C(/C=C/c3ccc(Cl)cc3)C2)cc1 | inactive |  |
| Cc1cccc(-c2nc(Nc3ccc(O)cc3)c3ccccc3n2)c1 | 12.6 µM (active) |  |
| Cc1cccc(-n2ncc(Cl)c(Cl)c2=O)c1 | 11.2 µM (active) |  |
| COc1cccc(NC(=O)CN(C)C(=O)c2cc(C3CC3)nn2-c2ccccc2)c1 | inactive |  |
| COc1cc(OC)cc(-c2c(-c3ccc(F)cc3)c3cc(-c4ccc5cc[nH]c5c4)ccc3n2C)c1 | 10 µM (active) |  |
| Cc1cccc(Nc2nnc(SCC(=O)c3c(N)n(C4CC4)c(=O)[nH]c3=O)s2)c1C | inactive |  |
| O=C(NOCc1ccccc1)c1cccc([N+](=O)[O-])c1 | inactive |  |
| O=C(CN1CCN(c2ccccn2)CC1)Nc1ccc(Br)cc1 | inactive |  |
| CCCSc1nc2sc3c(c2c(=O)n1-c1ccc(OC)cc1)CCN(C)C3 | 11.2 µM (active) |  |
| COc1ccc(OC)c(-c2csc(NC(=O)COC(=O)C3CC3)n2)c1 | 10 µM (active) |  |
| Cc1nc2ccccc2c(=O)n1-c1ccc(F)c(NC(=O)c2cccs2)c1 | inactive |  |
| Cc1ccc(C(=O)OCC(=O)N2CCCCCC2)cc1S(=O)(=O)N1CCOCC1 | inactive |  |
| O=C(Nc1ccc(F)cc1)C(=O)c1cn(CC(=O)N2CCOCC2)c2ccccc12 | inactive |  |
| COc1ccccc1NC(=O)N(O)C1(C#N)CCCCC1 | inactive |  |

| Structure (SMILES) | Potency | activity change, negative = inhibition |
| --- | --- | --- |
| C[C@@H]1ON(C)[C@H]2C[C@H]3c4cc(N5CCN(C)CC5)ccc4CCN3C(=O)[C@@H]12 | inactive |  |
| O=C(O)c1ccc(Cn2cnc3c(=S)nc[nH]c32)cc1 | inactive |  |
| C[C@@H]1NS(=O)(=O)c2cc(Cl)ccc2O[C@@H]1c1ccccc1 | inactive |  |
| CCCc1nc2ccccc2c(C(=O)OCC(=O)c2ccc3c(c2)NC(=O)CO3)c1CC | inactive |  |
| Oc1ccc(-c2nnc(Nc3ccccc3)c3ccccc23)cc1 | inactive |  |
| CC(NC(=O)c1cccc(S(=O)(=O)N2CCc3ccccc3C2)c1)c1ccco1 (stereo unspecified) | inactive |  |
| CCN(CC)S(=O)(=O)c1ccc2nc(CSc3nnnn3-c3ccc(O)cc3)[nH]c2c1 | inactive |  |
| NC(=O)c1ccc(N2CCCC2)nc1 | inactive |  |
| O=c1[nH]c(-c2cccs2)nc2ccccc12 | inactive |  |
| Cc1ccc(/C=C/C(=O)OCC(=O)NCc2ccc(Cl)cc2)o1 | inactive |  |
| COc1ccc(-c2cc(C(F)(F)F)nc(S(C)(=O)=O)n2)cc1OC | 10 µM (active) |  |
| c1ccc2c(c1)OC1OC2Oc2ccccc21 | inactive |  |
| O=C(Nc1ccc2ccccc2c1[N+](=O)[O-])c1ccccc1 | inactive |  |
| COc1ccccc1-n1c(SCC(=O)O)nc2sc3c(c2c1=O)CCC3 | inactive |  |
| COc1ccc(-c2n[nH]c(C)c2-c2ccc(OC)c(OC)c2)c(O)c1 | 11.2 µM (active) |  |
| COC(=O)c1ccc(SCc2ccccc2)nc1 | inactive |  |
| CCN(CC)P(=O)(Nc1ccc(SC(F)F)cc1)c1ccc(N(C)C)cc1NC(=O)c1ccco1 (stereo unspecified) | 22.4 µM (active) |  |
| COc1ccc(C(C)(C)C)cc1NC(=O)CCN1C(=O)C2CCCCC2C1=O (stereo unspecified) | inactive |  |
| CCCN(C(=O)CSc1nnc(N)s1)c1c(N)n(Cc2ccccc2)c(=O)[nH]c1=O | inactive |  |
